Source: PubChem BioAssay
LYPLA2 counter = blocks human lysophospholipase 2, a PME1 counter-screen. recombinant LYPLA2, FP-Rh probe fluorescence polarization. inhibition, % at 5.9 µM. 320,000 compounds, 0.38% hits. AID 2177;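 active means inhibition above the screen-wide mean plus 3 SD, limit set per campaign, cut at about 26% in these data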;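 further: 0% = LYPLA2 with DMSO and 100% = wells lacking LYPLA2 enzyme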
Fam108B inh = Fam108B inhibition, counter-screen for RBBP9 inhibitors; recombinant Fam108B, FP-Rh probe fluorescence polarization; inhibition, % at 9.51 µM; 300,000 compounds, 0.33% hits;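 active means inhibition above the screen mean inhibition plus 3 SD, computed separately per campaign, cut at about 18% in these data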;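 further: inhibitors lower polarization as less probe binds the enzyme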
LYPLA1 inh = blocks human lysophospholipase 1, a PME1 counter-screen | 320,000 compounds, 0.16% hits | inhibition, % at 5.9 µM | AID 2174 | recombinant LYPLA1, FP-Rh probe fluorescence polarization | O75608;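 active means inhibition above the mean of all tested compounds plus 3 SD, set per campaign, cut at about 14% in these data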;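 further: inhibitors block serine hydrolase probe labeling of LYPLA1 so polarization falls; 0% = enzyme with DMSO and 100% = wells lacking LYPLA1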
PAD4 inh = inhibitors of human PAD4 | Q9UM07 | recombinant PAD4, RCA probe fluorescence polarization | inhibition, % at 6.36 µM | 330,000 compounds, 0.41% hits;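 active means percent inhibition above a cutoff equal to the mean of all tested compounds plus 3 SD, cut at about 15% in these data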;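 further: 0% = PAD4 with RCA probe and DMSO and 100% = probe without PAD4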
Target sequence (Q9UM07 whole entry, looked up): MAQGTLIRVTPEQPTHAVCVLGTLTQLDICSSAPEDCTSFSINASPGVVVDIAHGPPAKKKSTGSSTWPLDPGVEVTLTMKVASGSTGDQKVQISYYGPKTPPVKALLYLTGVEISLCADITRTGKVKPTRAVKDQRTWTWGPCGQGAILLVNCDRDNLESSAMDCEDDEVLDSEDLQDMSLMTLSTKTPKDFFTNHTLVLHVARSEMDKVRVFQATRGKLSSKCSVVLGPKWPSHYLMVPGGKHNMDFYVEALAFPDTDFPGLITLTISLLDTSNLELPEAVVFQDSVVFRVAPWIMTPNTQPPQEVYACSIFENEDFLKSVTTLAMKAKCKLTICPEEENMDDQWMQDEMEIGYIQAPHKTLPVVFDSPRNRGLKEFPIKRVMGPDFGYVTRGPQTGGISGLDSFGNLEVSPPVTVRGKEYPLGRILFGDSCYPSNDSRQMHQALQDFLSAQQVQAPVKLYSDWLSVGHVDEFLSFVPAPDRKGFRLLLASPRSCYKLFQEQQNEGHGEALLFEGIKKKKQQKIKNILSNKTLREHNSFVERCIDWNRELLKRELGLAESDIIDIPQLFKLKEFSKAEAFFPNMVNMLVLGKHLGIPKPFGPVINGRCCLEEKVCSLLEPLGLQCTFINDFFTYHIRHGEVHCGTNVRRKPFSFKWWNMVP
GSTO1 counter = counter-screen for RBBP9 inhibitors: inhibitors of human GSTO1; 300,000 compounds, 1.1% hits; inhibition, % at 5.96 µM; recombinant GSTO1, activity-based probe fluorescence polarization;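 active means inhibition above the campaign mean inhibition plus 3 SD, cut at about 35% in these data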;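 further: 0% = GSTO1-1 with DMSO and 100% = wells lacking GSTO1-1 enzyme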
PME-1 inh = blocks human protein phosphatase methylesterase 1. Q9Y570. recombinant PME-1, FP-Rh probe fluorescence polarization. inhibition, % at 5.9 µM. 320,000 compounds, 0.53% hits;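 active means inhibition above the campaign mean of all compounds plus 3 SD, cut at about 26% in these data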;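 further: competitive labeling of PME-1 active site by serine hydrolase directed probe; 0% = PME-1 with DMSO and 100% = wells lacking PME-1 enzyme; inhibitors block probe labeling so polarization falls and inhibition rises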
LYPLA2 confirm = counter-screen for PME1 inhibitors: confirmation of human LYPLA2 inhibitors. recombinant LYPLA2, FP-Rh probe fluorescence polarization. shares compounds with LYPLA2 counter. inhibition, % at 5.9 µM. 1,100 compounds, 72% hits;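 active means mean inhibition across replicates above the hit cutoff set in the primary screen, cut at about 26% in these data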;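 further: blocked labeling of the enzyme by serine hydrolase FP-Rh probe lowers polarization; 0% = enzyme with DMSO and 100% = wells lacking LYPLA2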
LYPLA2 ABPP = inhibitors of human LYPLA2; rhLYPLA2 in mouse brain proteome, gel ABPP FP-Rh; 150 compounds, 30% hits; shares compounds with LYPLA2 counter; inhibition, % at 20 µM;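 active means inhibition of LYPLA2 enzyme probe labeling above about 50%, limit read from the data; inactive means inhibition below that limit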;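 further: loss of FP-Rh probe labeling of the LYPLA2 gel band measured as band density; 0% = DMSO only control band and 100% = blank gel background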
PAD4 FP conf = confirmation of human PAD4 inhibitors; shares compounds with PAD4 inh; recombinant PAD4, RCA probe fluorescence polarization; inhibition, % at 6.36 µM; 1,200 compounds, 28% hits;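 active means mean inhibition across replicates above the hit cutoff set by the earlier primary screen, cut at about 15% in these data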;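 further: inhibitors block active-site labeling by the probe so polarization falls; 0% = PAD4 with probe and DMSO and 100% = probe without PAD4 enzyme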
* = called active by the depositor; . = no result given. Shown are actives, neighbours in structure and some others; about 1.8% of the full set was active somewhere.

SMILES	LYPLA2 counter	Fam108B inh	LYPLA1 inh	PAD4 inh	GSTO1 counter	PME-1 inh	LYPLA2 confirm	others
Cc1ccc(-n2cnn(-c3ccc([N+](=O)[O-])cc3[N+](=O)[O-])c2=O)cc1	55*	5	2	-3	3	-3	56*	LYPLA2 ABPP=46
COC(=O)c1ccc(COc2ccc(/C=N/NC(N)=S)cc2)o1	5	-1	1	-1	2	5	.
CCOC(=O)C(C)On1c(-c2ccc(Cl)cc2)nc2ccc([N+](=O)[O-])cc21 (stereo not given)	-9	4	-4	-1	-8	19	.
COC(=O)c1cccc(NC(=O)CC2C(=O)NCCN2C(=O)Nc2ccccc2)c1 (stereo not given)	7	-2	2	-2	6	0	.
CCOC(=O)c1[nH]c(C)c(C(=O)N2CCN(c3ccc(OC)cc3)CC2)c1C	1	-3	-2	-8	8	-3	.
Cc1ccsc1C(=O)N(C)CC(=O)N(CC(C)C)c1c(N)n(CC(C)C)c(=O)[nH]c1=O	0	1	0	-2	-5	-1	.
Cc1cccc(Oc2coc3cc(OC(=O)c4cc5ccccc5oc4=O)ccc3c2=O)c1	-3	-1	-1	3	4	-1	.
COc1cc(/C=N/NC(=O)/C(=C\c2ccc3c(c2)OCO3)NC(=O)c2ccccc2)ccc1O	2	6	0	1	8	11	.
CN(Cc1nc(-c2ccncc2)no1)S(=O)(=O)c1ccc(Br)cc1	37*	-2	5	4	0	9	36*
O=C1[C@@H]2Cc3c([nH]c4ccccc34)CN2C(=O)CN1CCO	6	-1	2	-1	-6	1	.
CC1CC(C)CN(CC(=O)Nc2cc(S(=O)(=O)N3CCOCC3)ccc2N2CCCC2)C1 (stereo not given)	3	.	0	1	.	0	.
Cc1cccc(NC(=O)CN2C(=O)S/C(=C\c3ccc(-c4cccc(C(=O)O)c4C)o3)C2=O)c1	29*	-1	3	-5	8	-8	35*
O=C(CN1CCN(C(=O)c2ccccc2F)CC1)Nc1ccc(Br)cc1	-10	-9	-4	-12	7	-1	.
CCCCc1ccc(-c2c(C#N)c(N)nc3c2CCCC3)s1	8	-2	3	36*	5	0	.	PAD4 FP conf=1
Cc1nnc(SCC(=O)Nc2ccc(C(N)=O)cc2)n1-c1ccccc1	-4	2	-1	-4	6	-1	.
O=C(CSCc1ccccc1Cl)Nc1c[nH]c(=O)[nH]c1=O	39*	-5	2	1	1	4	-3
O=C(NCc1ccc(Cl)cc1)NCC(F)(F)F	33*	-2	1	3	1	2	-3
Cn1c(-c2ccc(Cl)cc2)cnc1NCc1cc2c(cc1[N+](=O)[O-])OCO2	51*	2	0	-1	-7	9	49*
CCOC(=O)c1ccc(S(=O)(=O)Nc2nc3cc(S(=O)(=O)NC4=NCCCCC4)ccc3s2)cc1	2	-1	1	29*	-2	0	.	PAD4 FP conf=26*
Cc1cc(C)cc(Oc2coc3cc(OC(=O)c4cccs4)ccc3c2=O)c1	29*	-9	2	-1	17	-1	18
Nn1c(SCc2ccccc2)nc2c(cnn2-c2ccccc2)c1=O	4	4	-1	18*	5	0	.	PAD4 FP conf=3
CC(C)(C)OC(=O)NCCCCC1=CC2=CC(=O)C(C)(O)C(=O)C2=CO1 (stereo not given)	-4	-1	-4	-5	4	1	.
Cc1c(Br)c([N+](=O)[O-])nn1CC(=O)N1CCN(C23CC4CC(CC(C4)C2)C3)CC1	27*	0	6	1	4	2	-1
COc1ccccc1C(=O)C1CCCN(C(=O)c2ccc3c(c2)OCCO3)C1 (stereo not given)	43*	-5	6	0	7	8	5
